Test results taken from ChEMBL document CHEMBL1961873, “Compounds: GSK PKIS; Assays: Nanosyn kinase panel” (2012).

Key:
[1] = molecular target: Tyrosine-protein kinase Fyn (Homo sapiens) (UniProt P06241); settings: at 1 µM
[2] = molecular target: Tyrosine-protein kinase HCK (Homo sapiens) (UniProt P08631); settings: at 0.1 µM
[3] = molecular target: Tyrosine-protein kinase HCK (Homo sapiens) (UniProt P08631); settings: at 1 µM
[4] = molecular target: Insulin-like growth factor 1 receptor (Homo sapiens) (UniProt P08069); settings: at 0.1 µM
[5] = molecular target: Insulin-like growth factor 1 receptor (Homo sapiens) (UniProt P08069); settings: at 1 µM
[6] = molecular target: Insulin receptor (Homo sapiens) (UniProt P06213); settings: at 0.1 µM
[7] = molecular target: Insulin receptor (Homo sapiens) (UniProt P06213); settings: at 1 µM
[8] = molecular target: Insulin receptor-related protein (Homo sapiens) (UniProt P14616); settings: at 0.1 µM
[9] = molecular target: Insulin receptor-related protein (Homo sapiens) (UniProt P14616); settings: at 1 µM
[10] = molecular target: T1, Tyrosine-protein kinase ITK/TSK (Homo sapiens) (UniProt Q08881); settings: at 0.1 µM
T1 sequence (whole entry): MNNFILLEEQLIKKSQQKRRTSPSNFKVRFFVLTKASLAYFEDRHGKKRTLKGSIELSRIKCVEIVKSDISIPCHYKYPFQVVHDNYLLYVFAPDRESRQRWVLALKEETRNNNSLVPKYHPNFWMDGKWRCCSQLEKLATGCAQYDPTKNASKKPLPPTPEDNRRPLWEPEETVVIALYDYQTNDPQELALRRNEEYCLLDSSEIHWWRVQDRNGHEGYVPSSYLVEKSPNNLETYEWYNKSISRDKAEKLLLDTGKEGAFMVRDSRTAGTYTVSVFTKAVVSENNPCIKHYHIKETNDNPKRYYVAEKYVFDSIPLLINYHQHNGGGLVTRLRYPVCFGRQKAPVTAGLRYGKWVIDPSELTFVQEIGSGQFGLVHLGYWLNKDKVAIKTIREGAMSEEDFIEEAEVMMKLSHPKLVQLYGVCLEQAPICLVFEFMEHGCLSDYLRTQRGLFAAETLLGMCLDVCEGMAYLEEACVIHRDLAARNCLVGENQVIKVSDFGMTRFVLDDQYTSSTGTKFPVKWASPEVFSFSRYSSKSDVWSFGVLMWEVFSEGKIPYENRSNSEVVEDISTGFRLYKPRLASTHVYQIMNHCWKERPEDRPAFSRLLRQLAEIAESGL

[11] = molecular target: T1, Tyrosine-protein kinase ITK/TSK (Homo sapiens); settings: at 1 µM
[12] = molecular target: Tyrosine-protein kinase JAK1 (Homo sapiens) (UniProt P23458); settings: at 0.1 µM
[13] = molecular target: Tyrosine-protein kinase JAK1 (Homo sapiens) (UniProt P23458); settings: at 1 µM
[14] = molecular target: Tyrosine-protein kinase JAK2 (Homo sapiens) (UniProt O60674); settings: at 0.1 µM
[15] = molecular target: Tyrosine-protein kinase JAK2 (Homo sapiens) (UniProt O60674); settings: at 1 µM
[16] = molecular target: T2, Tyrosine-protein kinase JAK3 (Homo sapiens) (UniProt P52333); settings: at 0.1 µM
T2 sequence (whole entry): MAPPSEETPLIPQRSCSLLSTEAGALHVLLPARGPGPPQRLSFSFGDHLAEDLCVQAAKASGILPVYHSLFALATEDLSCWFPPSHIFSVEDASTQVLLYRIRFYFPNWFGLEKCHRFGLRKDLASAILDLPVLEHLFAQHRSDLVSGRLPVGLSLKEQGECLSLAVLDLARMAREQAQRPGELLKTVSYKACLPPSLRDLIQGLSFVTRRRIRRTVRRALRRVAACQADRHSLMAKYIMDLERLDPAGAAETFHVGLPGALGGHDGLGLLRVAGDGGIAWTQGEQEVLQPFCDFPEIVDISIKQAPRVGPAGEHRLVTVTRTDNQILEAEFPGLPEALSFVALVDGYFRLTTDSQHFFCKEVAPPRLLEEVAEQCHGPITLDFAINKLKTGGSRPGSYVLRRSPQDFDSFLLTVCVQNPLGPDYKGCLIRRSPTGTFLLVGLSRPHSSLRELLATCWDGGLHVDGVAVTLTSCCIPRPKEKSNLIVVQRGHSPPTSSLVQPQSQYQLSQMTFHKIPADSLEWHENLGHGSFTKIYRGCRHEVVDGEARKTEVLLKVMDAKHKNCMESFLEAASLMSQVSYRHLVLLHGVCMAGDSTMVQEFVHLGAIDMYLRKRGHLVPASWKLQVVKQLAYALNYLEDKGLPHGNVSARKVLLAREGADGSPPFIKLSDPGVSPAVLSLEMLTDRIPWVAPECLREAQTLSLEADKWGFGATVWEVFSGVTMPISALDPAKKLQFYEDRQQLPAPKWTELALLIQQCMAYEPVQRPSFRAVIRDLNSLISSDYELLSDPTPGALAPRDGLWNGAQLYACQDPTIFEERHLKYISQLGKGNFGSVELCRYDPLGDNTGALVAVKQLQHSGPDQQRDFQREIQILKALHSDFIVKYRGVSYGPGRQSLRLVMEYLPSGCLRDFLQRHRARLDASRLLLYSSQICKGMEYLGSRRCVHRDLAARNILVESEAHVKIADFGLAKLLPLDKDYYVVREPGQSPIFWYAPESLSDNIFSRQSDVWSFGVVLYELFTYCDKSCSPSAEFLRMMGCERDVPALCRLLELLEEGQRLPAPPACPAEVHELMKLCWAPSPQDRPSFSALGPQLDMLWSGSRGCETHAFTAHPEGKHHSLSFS

[17] = molecular target: T2, Tyrosine-protein kinase JAK3 (Homo sapiens); settings: at 1 µM
[18] = molecular target: Vascular endothelial growth factor receptor 2 (Homo sapiens) (UniProt P35968); settings: at 0.1 µM
[19] = molecular target: Vascular endothelial growth factor receptor 2 (Homo sapiens) (UniProt P35968); settings: at 1 µM
[20] = molecular target: Mast/stem cell growth factor receptor Kit (Homo sapiens) (UniProt P10721); settings: at 0.1 µM;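 note: values are mean inhibition of KIT, from the GSK PKIS dataset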

Insulin receptor-related protein (Homo sapiens), sequence (P14616 27-742 limits assumed): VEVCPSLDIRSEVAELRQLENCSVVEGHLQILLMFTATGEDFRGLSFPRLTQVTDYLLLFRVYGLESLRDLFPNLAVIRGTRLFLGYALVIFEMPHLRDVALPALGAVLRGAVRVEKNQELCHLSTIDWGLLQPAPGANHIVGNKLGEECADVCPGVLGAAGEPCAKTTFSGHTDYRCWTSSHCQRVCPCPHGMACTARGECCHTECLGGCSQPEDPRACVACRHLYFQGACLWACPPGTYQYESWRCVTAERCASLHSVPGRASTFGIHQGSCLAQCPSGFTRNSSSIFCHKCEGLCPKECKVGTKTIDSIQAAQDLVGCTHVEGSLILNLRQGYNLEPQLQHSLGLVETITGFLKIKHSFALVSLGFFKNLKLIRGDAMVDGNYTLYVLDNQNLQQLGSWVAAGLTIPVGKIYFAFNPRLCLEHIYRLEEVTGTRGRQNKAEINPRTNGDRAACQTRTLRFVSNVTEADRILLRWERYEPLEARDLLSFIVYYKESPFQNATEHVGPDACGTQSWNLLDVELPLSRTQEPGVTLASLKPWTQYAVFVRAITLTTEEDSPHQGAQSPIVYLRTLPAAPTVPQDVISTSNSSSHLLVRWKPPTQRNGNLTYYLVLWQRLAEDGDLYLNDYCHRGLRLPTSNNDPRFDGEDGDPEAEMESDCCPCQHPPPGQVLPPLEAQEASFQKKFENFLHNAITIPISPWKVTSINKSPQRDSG
Insulin receptor-related protein (Homo sapiens), sequence (P14616 747-1297 limits assumed): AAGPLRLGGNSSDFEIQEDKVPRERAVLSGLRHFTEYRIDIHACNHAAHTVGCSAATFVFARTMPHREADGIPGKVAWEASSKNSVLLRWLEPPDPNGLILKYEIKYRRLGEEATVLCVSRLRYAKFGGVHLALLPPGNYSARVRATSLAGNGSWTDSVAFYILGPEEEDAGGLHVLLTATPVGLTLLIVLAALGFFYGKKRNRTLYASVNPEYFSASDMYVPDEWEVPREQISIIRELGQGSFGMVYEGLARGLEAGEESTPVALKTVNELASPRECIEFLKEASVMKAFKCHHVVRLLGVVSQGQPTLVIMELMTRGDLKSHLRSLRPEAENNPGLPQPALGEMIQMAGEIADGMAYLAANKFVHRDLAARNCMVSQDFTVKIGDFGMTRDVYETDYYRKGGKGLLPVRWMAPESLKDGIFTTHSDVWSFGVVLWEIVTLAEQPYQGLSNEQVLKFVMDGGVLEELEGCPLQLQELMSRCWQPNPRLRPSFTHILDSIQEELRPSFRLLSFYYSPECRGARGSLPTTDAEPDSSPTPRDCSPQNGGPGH
Tyrosine-protein kinase HCK (Homo sapiens), sequence (P08631 2-526 limits assumed): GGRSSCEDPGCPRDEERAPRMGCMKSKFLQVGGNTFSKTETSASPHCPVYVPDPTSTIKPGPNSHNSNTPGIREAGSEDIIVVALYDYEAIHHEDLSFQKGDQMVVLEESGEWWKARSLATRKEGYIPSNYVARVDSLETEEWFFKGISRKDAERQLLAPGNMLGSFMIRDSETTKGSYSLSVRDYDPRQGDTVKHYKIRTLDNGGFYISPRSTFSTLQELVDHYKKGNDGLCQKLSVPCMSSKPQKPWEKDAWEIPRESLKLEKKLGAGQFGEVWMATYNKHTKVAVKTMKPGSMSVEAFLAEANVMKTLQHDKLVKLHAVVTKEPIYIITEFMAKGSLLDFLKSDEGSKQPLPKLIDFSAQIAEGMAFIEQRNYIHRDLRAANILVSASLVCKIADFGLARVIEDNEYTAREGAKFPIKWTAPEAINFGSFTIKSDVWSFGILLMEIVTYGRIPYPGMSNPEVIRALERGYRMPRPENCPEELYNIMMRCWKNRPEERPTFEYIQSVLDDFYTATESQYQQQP
Tyrosine-protein kinase Fyn (Homo sapiens), sequence (P06241 2-537 limits assumed): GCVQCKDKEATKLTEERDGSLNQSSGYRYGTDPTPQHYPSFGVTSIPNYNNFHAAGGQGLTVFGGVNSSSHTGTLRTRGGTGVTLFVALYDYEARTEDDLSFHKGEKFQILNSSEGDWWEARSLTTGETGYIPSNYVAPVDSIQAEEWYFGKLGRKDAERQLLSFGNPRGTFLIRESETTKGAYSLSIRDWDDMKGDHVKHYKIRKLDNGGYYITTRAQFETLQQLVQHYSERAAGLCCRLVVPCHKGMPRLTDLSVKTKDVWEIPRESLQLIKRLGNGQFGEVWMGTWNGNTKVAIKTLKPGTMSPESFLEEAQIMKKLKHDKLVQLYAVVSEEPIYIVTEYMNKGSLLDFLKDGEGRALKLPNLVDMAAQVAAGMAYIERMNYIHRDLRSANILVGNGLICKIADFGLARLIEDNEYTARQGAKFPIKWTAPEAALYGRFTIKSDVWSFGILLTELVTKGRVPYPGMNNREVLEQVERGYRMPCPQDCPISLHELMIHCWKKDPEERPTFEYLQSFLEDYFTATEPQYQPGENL
Tyrosine-protein kinase JAK1 (Homo sapiens), sequence (P23458 whole entry): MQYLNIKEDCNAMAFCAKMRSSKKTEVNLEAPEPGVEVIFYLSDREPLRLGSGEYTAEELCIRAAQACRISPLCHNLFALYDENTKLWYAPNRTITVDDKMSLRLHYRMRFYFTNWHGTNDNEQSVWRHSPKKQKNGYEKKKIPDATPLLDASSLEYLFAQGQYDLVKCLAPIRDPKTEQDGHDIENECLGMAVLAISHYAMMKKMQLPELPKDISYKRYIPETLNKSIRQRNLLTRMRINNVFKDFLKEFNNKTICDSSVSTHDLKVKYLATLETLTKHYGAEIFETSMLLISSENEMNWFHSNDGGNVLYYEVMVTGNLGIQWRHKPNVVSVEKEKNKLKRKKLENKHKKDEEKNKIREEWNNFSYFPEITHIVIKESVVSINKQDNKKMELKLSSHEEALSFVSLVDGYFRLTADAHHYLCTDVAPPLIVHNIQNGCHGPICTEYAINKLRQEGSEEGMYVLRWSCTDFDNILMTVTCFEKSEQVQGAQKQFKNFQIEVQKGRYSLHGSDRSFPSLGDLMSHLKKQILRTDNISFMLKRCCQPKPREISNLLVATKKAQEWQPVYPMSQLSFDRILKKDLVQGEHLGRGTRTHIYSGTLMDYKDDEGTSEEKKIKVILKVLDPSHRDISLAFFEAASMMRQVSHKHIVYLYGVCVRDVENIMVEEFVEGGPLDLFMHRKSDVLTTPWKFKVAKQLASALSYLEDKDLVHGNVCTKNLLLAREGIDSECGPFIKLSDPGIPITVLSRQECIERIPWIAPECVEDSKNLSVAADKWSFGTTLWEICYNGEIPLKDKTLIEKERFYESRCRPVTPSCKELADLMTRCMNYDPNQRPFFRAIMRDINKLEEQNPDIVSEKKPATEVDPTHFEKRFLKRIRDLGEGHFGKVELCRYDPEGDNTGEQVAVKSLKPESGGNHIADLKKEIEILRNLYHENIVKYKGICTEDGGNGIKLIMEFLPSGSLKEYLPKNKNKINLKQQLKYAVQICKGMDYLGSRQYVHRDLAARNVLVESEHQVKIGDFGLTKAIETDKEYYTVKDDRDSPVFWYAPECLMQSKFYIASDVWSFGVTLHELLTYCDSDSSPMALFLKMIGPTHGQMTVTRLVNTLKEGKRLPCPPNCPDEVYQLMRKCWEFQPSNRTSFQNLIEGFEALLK
Insulin-like growth factor 1 receptor (Homo sapiens), sequence (P08069 31-736 limits assumed): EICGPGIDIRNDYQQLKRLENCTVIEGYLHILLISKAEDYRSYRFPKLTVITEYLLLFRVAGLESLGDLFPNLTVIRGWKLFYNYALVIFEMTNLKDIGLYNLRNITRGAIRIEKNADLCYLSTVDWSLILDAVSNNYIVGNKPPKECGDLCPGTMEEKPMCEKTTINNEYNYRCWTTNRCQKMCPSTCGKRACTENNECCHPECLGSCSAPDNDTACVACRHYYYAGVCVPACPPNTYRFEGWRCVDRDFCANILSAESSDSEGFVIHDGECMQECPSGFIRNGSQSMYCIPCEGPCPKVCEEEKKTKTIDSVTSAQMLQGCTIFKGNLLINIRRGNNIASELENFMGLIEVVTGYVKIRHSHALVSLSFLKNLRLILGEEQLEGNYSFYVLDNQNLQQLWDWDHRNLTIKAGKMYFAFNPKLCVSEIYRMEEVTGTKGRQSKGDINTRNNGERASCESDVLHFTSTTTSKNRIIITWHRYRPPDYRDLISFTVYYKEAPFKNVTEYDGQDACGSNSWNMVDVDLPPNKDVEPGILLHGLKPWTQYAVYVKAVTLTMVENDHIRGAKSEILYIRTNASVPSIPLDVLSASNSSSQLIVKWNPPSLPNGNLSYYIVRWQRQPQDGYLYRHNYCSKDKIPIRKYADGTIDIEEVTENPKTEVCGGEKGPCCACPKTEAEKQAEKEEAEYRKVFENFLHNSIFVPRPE
Insulin-like growth factor 1 receptor (Homo sapiens), sequence (P08069 741-1367 limits assumed): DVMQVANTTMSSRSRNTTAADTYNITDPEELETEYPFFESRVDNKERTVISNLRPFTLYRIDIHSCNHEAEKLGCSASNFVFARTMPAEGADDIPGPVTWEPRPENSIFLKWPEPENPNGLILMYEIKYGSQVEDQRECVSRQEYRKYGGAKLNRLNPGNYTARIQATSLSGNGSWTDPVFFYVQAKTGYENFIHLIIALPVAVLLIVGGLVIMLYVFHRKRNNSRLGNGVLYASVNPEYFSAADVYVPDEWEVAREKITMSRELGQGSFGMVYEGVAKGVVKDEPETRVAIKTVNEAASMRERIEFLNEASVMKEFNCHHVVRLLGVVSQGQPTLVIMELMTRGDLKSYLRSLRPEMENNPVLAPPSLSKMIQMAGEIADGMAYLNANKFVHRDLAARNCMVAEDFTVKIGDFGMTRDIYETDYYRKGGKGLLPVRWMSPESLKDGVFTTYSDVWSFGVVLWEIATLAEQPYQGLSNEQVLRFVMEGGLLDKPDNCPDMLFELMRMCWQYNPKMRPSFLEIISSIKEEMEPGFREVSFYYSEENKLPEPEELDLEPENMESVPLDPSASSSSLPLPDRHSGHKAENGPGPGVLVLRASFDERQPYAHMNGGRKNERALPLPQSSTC

| SMILES | inhibition [1] [%] | inhibition [2] [%] | inhibition [3] [%] | inhibition [4] [%] | inhibition [5] [%] | inhibition [6] [%] | inhibition [7] [%] | inhibition [8] [%] | inhibition [9] [%] | inhibition [10] [%] | inhibition [11] [%] | inhibition [12] [%] | inhibition [13] [%] | inhibition [14] [%] | inhibition [15] [%] | inhibition [16] [%] | inhibition [17] [%] | inhibition [18] [%] | inhibition [19] [%] | inhibition [20] [%] |
| --- | --- | --- | --- | --- | --- | --- | --- | --- | --- | --- | --- | --- | --- | --- | --- | --- | --- | --- | --- | --- |
| O=C(Nc1n[nH]c2nnc(-c3cccnc3)cc12)C1CC1 | 4.86 | 0.81 | 2.83 | 0.22 | -1.27 | 3.48 | 1.82 | -0.87 | -1.01 | 0.11 | 2.49 | 1.49 | 2.85 | -0.35 | 0.3 | -0.15 | 0.02 | -0.85 | 2.5 | 1.26 |
| OCCCNc1nccc(-c2c(-c3ccc(F)cc3)nn3cc(C(F)(F)F)ccc23)n1 | 4.88 | 5.52 | 5.92 | 1.8 | 1.03 | 0.28 | 3.33 | 3.08 | 1.53 | 1.09 | 0.19 | -0.95 | -4.2 | 1.8 | 0.99 | 0.08 | 1.33 | 4.84 | 6.21 | 3.28 |
| FC(F)(F)CNc1nccc(-c2cnn3ncccc23)n1 | 0.37 | 2.76 | 2.72 | 1.46 | 1.63 | 0.86 | 1.21 | -0.18 | 1.1 | -0.07 | 1 | 1.9 | 2.18 | 1.39 | -0.82 | -1.54 | -1.63 | 2.14 | 4.88 | 2.28 |
| COc1c(C(N)=O)cc(-c2ccc(Cl)cc2)cc1-c1ccc(S(N)(=O)=O)cc1 | 2.81 | 6.39 | 7.93 | 7.44 | 4.41 | 9.51 | 5.04 | 2.33 | 3.46 | 2.02 | 2.4 | 1.1 | 3.15 | 2.98 | 3.05 | 0.08 | -0.75 | 6.96 | 9.32 | 6.94 |
| COc1cccc(Nc2nccc(-c3cnn4ncccc34)n2)c1 | 16.2 | 7.25 | 17.4 | 14.5 | 52.4 | 10.9 | 54.2 | 3.8 | 15.4 | 1.26 | 6.45 | -0.13 | 13.2 | 1.95 | 29.2 | 2.03 | 44.2 | 9.69 | 42.1 | 89.5 |
| COc1ccc(-c2nn3ncccc3c2-c2ccnc(Nc3ccc(F)c(F)c3)n2)cc1 | 12.1 | 3.38 | 16.5 | 2.75 | 3.2 | 4.32 | 2.06 | 3.12 | 3.47 | 0.92 | 3.13 | 3.71 | 14.6 | 0.73 | 1.18 | -1.36 | 0.8 | 6.9 | 20.6 | 7.56 |
| NS(=O)(=O)c1cccc(N/C=C2\C(=O)Nc3ccccc32)c1 | 4.25 | 6.87 | 17.6 | 2.44 | 5.81 | 5.3 | 11.9 | 2.22 | 2.55 | 1.13 | 3.54 | 2.83 | 6.08 | 1.37 | 2.13 | -2 | 0.9 | 9.08 | 35.3 | 16.4 |
| CNC(=O)c1cncc(/C=C/c2ccccc2C)c1 | 10.8 | 6.15 | 20.1 | 3.6 | 6.92 | 2.85 | 2.34 | 4.17 | 2.86 | 1.32 | 2.59 | 6.31 | 12.7 | 1.48 | 1.45 | -0.66 | 0.49 | 4.29 | 7.71 | 5.02 |
| Cc1c2ccc(N(C)c3ccnc(Nc4cccc(S(N)(=O)=O)c4)n3)cc2nn1C | 60.5 | 31.2 | 73.8 | -4.22 | 13.1 | 7.68 | 18.7 | 2.78 | 2.81 | -1.73 | 2.14 | 1.56 | 9.69 | 2.02 | 6.46 | -4.75 | 0.05 | 76.4 | 73 | 92.6 |
| CCCNc1cccc(-n2ncc3c(N/N=C/c4ccncc4)ncnc32)c1 | 52.8 | 7.22 | 35.8 | 0.75 | -0.01 | 1.6 | 0.96 | 0.19 | 1.63 | 6.02 | 10.8 | 6.59 | 11.7 | 0.82 | 14.7 | -1.09 | 8.21 | 17.3 | 64.9 | 2.4 |
